Each structure is given as a SMILES string. The whole screen tested about 350,000 compounds, of which about 31,000 (8.9%) were called active. About 15% were inconclusive and are not listed. The list comes from a sample in which actives are over-represented; it also holds similar structures and randomly drawn compounds. Where a call stands in place of a potency, no number is given. A number with no mark means an inactive call. Calls follow the shape of the dose curve; as a rule, active = well fitted inhibition curve with a large enough effect; inconclusive = small, poorly fitted or top-dose-only effect; inactive = no such curve, though single readings can be large or run the other way.
Potency is read from the fitted curve at half-maximal effect.

This assay deals with Histone-lysine N-methyltransferase EHMT2 (Homo sapiens) (UniProt Q96KQ7). As to the kind of experiment: qHTS Assay for Inhibitors of Histone Lysine Methyltransferase G9a. Also: nearly all actives have a fitted effect of over 75% in size. To be noted: G9a H3K9 monomethylation, AlphaScreen, 2 h; series mostly up to 59 µM. In a few lines: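 G9a (20 nM) preincubated 15 min RT with compounds, then 500 nM biotinylated H3K9 peptide and 20 uM SAM added; 2 h RT reaction. Monomethyl-H3K9 product detected by AlphaScreen with anti-H3K9me1 antibody, streptavidin donor and anti-rabbit IgG acceptor beads.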
Chain of Histone-lysine N-methyltransferase EHMT2 (Homo sapiens) (Q96KQ7 913-1193 limits assumed): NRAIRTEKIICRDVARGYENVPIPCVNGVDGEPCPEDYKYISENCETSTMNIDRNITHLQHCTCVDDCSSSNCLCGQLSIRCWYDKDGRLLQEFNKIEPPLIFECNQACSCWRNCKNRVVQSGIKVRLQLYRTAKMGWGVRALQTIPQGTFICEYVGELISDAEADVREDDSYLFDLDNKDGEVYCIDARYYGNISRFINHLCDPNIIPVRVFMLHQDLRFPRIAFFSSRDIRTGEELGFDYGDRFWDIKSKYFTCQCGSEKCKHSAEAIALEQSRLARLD
On the technique in general: Quantitative high-throughput screening tests each substance at several concentrations.
Regarding `COc1ccc(CCc2nc(-c3cccs3)no2)cc1`, the Potency result is “inactive”.

On to `Cc1cccc(C)c1Nc1nnc(SCC(=O)Nc2sccc2C#N)s1`, for which the Potency entry is “inactive”. Still for that read-out and setting: under `Cc1cc(/C=N/Nc2ccc([N+](=O)[O-])cn2)c(C)n1-c1cccc(C(=O)O)c1` stands 15.8 µM (active). As to `Cc1n[nH]c(=O)c2c(NC(=O)COC(=O)c3ncc(Cl)c(Cl)c3Cl)oc(C)c12`, the activity, negative = inhibition was 5.9% [at 0.501 µM]. The same measure, in the same setting: under `Oc1ccc2ccccc2c1N=Nc1nccs1` stands 12.3% [at 0.501 µM]. Same read-out and setting: under `CCCN(C(=O)c1nc2nccc(C)n2n1)c1c(N)n(Cc2ccccc2)c(=O)[nH]c1=O` stands 3.83% [at 12.7 µM]. Take `COc1ccccc1CNC(=O)NCc1noc2ccc(C)cc12`: the Potency entry is “inactive”. Same read-out and setting: to `CCOc1cc(/C=N/O)ccc1OCc1ccccc1F` belongs “inactive”. On the same count and under the same terms, to `Cc1cc(S(=O)(=O)NC2CCCC2)ccc1-n1cnnn1` belongs “inactive”. For the molecule `COc1ccc(CNC(=O)C2CCN(C(=O)c3ccco3)CC2)cc1`, the Potency result is “inactive”.

Turning to `O=C(Nc1cccc(Cl)c1N1CCOCC1)c1cccnc1`, the Potency result was “inactive”. In the case of `CCCn1c(=O)c2[nH]c(C3CCCC3)nc2n(CCC)c1=O`, the Potency entry is “inactive”. `CCCc1[nH]nc2c1C(c1ccc(OC(=O)c3ccco3)cc1)C(C#N)=C(N)O2` (centres undefined): the Potency result was “inactive”. Still for that read-out and setting: under `O=C(COC(=O)c1ccccc1F)Nc1cc(S(=O)(=O)N2CCOCC2)ccc1N1CCCC1` stands 35.5 µM (active); under `Cc1cnc(C)c(N2CCN(C(=O)C3CCC(=O)N(CCc4cccc(F)c4)C3)CC2)n1` (centres undefined), “inactive”; under `CCC(=O)N1CCc2cc(S(=O)(=O)NC(Cc3ccccc3)C(=O)NCc3ccccc3)ccc21` (centres undefined), “inactive”. Same read-out and setting: under `CCN(CC)S(=O)(=O)c1ccc2[nH]c(=O)cc(C(=O)N(C)C3CCS(=O)(=O)C3)c2c1` (centres undefined) stands “inactive”. On the same count and under the same terms, to `Cc1ccc(C(C)C)cc1OCC(=O)Nc1ccccc1N1CCCC1` belongs 79.4 µM (active).

For `CCN(C(=O)CSc1ncnc2sccc12)c1c(N)n(Cc2ccccc2)c(=O)[nH]c1=O`, the Potency entry is “inactive”. The same measure, in the same setting: under `Oc1ccc(N=Nc2nccs2)c(O)c1` stands 44.7 µM (active); under `Cc1ccnc(SCC(N)=O)n1`, “inactive”; under `NS(=O)(=O)c1ccc(NC(=O)COC(=O)c2ccc(Cl)nc2)cc1`, “inactive”. Same read-out and setting: under `COc1cccc(CNC(=O)Cc2csc3nc(-c4ccccc4)cn23)c1` stands “inactive”; under `Cc1cccc(S(=O)(=O)N2CN(CC3CCCO3)c3nc4ccccc4nc32)c1` (centres undefined), 50.1 µM (active); under `Cc1cccc(CC(=O)Nc2cccc(-c3cn4cccnc4n3)c2)c1`, “inactive”. Still for that read-out and setting: to `COc1ccc(N2C(=O)CC(SC(C)C)C2=O)cc1` (centres undefined) belongs “inactive”; to `CCCCn1c(=S)[nH]c2ccccc2c1=O`, “inactive”; to `COc1ccc2c(CC(=O)OCC(=O)NC(N)=O)coc2c1`, “inactive”. As for `CN(C(=O)Cn1nnc(-c2ccc(F)cc2)n1)C1CCS(=O)(=O)C1` (centres undefined), the activity, negative = inhibition is 14.1% [at 12.7 µM].

(Values after PubChem BioAssay AID504332 (National Center for Advancing Translational Sciences (NCATS), 2011).)
